These results are taken from paper PMC7862700, “An all-to-all approach to the identification of sequence-specific readers for epigenetic DNA modifications on cytosine”.

Common to all, as to assay: DAPPL (digital affinity profiling via proximity ligation, sequencing); 10 mM Tris-HCl pH 7.5, 50 mM NaCl, 1 mM DTT, 4% glycerol, room temperature, 30 min; GST-TFs on glutathione beads, 16-mer random dsDNA library, 0.1% formaldehyde crosslink after washing; high values mean tight binding
Details in all cases: protein: recombinant; tags: N-terminal GST; dsDNA, one strand shown

One assay has as its target T1, FLI1 (Homo sapiens, UniProt Q01543 1-452).
T1 sequence: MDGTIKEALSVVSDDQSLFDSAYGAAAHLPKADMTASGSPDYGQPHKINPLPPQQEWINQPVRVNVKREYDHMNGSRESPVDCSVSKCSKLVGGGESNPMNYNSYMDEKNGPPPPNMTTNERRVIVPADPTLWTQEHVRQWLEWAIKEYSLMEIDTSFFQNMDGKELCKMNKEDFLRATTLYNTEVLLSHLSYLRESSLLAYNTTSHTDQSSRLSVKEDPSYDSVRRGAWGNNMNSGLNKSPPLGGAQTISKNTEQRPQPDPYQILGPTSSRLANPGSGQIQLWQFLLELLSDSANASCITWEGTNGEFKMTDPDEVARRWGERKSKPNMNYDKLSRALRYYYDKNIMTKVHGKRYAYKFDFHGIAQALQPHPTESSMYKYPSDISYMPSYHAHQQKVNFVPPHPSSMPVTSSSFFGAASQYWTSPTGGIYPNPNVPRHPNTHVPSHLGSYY
The gist of the method: (§1)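 Binding signal is defined as a hexamer's read frequency for one factor over its frequency for the tag-only sample. To obtain reads, GST-fused human transcription factors were expressed in yeast, captured on glutathione beads, barcoded with DNA and pooled with that sample. Pools met 200 nmole of a 16-mer random double-stranded DNA library in Tris/NaCl/DTT/glycerol buffer for 30 min at room temperature before washing, 0.1% formaldehyde crosslinking, proximity ligation (BsaI/T4 ligase, 1 h, 37 °C), PCR and Illumina NextSeq500 sequencing.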

In a further assay the target is T2, ELK1 (Homo sapiens, UniProt P19419 1-428).
T2 sequence: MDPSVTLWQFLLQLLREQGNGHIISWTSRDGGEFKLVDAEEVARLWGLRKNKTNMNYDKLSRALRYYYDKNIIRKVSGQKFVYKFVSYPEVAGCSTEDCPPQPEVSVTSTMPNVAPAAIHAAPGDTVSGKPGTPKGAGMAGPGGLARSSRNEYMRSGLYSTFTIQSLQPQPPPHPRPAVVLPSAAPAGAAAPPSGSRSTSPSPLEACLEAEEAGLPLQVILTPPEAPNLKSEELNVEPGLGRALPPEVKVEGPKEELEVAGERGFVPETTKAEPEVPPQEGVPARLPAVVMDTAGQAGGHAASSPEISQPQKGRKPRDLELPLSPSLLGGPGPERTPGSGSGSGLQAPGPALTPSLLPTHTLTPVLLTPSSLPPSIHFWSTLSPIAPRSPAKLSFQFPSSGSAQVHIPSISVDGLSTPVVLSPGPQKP
A digest of the protocol:
as §1

For another assay, the target named is T3, GABPA (Homo sapiens, UniProt Q06546 1-454).
T3 sequence: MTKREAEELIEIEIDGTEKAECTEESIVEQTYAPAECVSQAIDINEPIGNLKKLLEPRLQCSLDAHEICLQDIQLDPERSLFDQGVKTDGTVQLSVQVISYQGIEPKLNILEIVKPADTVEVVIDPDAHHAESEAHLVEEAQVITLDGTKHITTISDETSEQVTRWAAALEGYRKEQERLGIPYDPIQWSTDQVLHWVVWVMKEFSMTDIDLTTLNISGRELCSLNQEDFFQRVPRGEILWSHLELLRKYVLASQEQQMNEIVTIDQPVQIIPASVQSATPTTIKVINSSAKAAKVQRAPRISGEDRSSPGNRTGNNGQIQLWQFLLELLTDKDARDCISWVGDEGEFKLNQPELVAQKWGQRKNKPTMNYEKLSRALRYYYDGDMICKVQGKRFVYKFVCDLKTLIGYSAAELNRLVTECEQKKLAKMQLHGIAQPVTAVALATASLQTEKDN
The gist of the method: as §1

A further assay concerns the target T4, ERG (Homo sapiens, UniProt P11308 1-479).
T4 sequence: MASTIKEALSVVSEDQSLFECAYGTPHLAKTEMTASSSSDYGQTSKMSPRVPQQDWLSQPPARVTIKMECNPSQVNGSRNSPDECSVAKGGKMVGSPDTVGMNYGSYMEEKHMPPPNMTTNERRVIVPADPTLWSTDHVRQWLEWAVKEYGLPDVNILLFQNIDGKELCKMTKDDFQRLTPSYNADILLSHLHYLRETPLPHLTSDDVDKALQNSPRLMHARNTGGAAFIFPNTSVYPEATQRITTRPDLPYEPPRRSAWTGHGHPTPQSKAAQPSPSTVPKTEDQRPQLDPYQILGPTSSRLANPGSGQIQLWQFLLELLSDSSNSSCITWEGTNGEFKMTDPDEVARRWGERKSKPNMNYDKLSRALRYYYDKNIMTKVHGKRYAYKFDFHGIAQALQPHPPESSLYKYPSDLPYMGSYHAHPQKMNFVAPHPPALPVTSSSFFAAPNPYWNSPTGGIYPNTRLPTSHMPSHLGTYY
A digest of the protocol: as §1

A further assay addresses ELF1 (Homo sapiens, UniProt P32519 1-619). The gist of the method:
as §1

The next assay addresses T5, EHF (Homo sapiens, UniProt Q9NZC4 1-300).
T5 sequence: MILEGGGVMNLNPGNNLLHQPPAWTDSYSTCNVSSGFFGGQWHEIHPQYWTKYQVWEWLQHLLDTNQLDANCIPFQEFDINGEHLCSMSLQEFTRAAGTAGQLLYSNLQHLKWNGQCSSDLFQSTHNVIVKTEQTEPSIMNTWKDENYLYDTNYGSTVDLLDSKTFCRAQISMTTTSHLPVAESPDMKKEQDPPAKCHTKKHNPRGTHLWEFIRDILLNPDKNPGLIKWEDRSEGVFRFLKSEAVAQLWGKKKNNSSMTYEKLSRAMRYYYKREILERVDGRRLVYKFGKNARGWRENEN
A digest of the protocol: as §1

For a further assay, the target named is SPI1 (Homo sapiens, UniProt P17947 1-270). A digest of the protocol:
as §1

The target in the next assay is SPIB (Homo sapiens, UniProt Q01892 1-262). A digest of the protocol: as §1
For the next assay, the target named is T6, ELK3 (Homo sapiens, UniProt P41970 1-407).
T6 sequence: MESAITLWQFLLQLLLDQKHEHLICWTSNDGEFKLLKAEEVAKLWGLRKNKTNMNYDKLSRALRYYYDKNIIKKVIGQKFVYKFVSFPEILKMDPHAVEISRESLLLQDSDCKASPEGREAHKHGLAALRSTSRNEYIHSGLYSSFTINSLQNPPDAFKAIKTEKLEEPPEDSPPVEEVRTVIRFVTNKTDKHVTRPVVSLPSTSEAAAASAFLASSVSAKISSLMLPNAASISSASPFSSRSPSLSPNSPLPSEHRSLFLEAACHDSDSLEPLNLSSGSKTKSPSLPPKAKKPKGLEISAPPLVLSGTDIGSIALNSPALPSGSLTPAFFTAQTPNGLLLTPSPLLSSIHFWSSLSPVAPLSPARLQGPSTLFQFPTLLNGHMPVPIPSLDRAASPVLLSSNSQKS
The gist of the method: as §1

The next assay has as its target T7, FEV (Homo sapiens, UniProt Q99581 1-238).
T7 sequence: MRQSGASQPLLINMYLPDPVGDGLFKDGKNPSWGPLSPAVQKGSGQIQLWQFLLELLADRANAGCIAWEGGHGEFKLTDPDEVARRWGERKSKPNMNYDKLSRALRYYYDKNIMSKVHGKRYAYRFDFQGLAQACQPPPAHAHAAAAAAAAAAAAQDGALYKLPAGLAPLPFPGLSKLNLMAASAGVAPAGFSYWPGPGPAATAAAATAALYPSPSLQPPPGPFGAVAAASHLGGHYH
A digest of the protocol:
as §1

The target in the next assay is ETV5 (Homo sapiens, UniProt P41161 1-510). A digest of the protocol: as §1
A further assay concerns the target T8, SPIC (Homo sapiens, UniProt Q8N5J4 1-248).
T8 sequence: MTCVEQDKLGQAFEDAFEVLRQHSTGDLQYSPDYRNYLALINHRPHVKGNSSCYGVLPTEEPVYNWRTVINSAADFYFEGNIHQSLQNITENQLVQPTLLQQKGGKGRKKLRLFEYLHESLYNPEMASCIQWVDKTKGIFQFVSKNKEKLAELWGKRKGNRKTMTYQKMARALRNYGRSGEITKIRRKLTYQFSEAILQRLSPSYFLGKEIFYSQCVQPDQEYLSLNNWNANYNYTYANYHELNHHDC
The gist of the method:
as §1

The target in another assay is ELF4 (Homo sapiens, UniProt Q99607 1-663). A digest of the protocol:
as §1

In a further assay the target is T9, ELK4 (Homo sapiens, UniProt P28324-2 1-405).
T9 sequence: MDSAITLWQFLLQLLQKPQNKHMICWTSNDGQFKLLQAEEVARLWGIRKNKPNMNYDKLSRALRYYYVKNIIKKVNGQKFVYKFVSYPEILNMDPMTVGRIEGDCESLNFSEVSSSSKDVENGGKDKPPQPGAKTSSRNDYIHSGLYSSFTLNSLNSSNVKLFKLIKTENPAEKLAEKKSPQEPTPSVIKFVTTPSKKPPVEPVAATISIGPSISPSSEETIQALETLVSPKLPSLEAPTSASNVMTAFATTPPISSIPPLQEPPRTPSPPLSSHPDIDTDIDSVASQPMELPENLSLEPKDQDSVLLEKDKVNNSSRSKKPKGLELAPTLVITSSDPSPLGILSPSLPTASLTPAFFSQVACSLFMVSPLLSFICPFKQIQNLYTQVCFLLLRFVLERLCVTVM
The gist of the method: as §1

Another assay has as its target T10, ETV2 (Homo sapiens, UniProt O00321 1-342).
T10 sequence: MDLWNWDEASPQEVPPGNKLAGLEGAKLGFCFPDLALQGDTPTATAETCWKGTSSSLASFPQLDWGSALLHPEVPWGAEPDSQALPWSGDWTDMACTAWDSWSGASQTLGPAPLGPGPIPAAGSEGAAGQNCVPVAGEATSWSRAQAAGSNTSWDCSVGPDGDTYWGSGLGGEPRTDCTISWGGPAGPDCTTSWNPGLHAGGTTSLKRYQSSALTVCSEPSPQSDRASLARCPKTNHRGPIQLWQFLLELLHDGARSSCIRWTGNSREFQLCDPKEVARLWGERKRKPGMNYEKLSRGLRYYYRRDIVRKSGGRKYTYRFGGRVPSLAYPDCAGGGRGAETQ
A digest of the protocol:
as §1

For the next assay, the target named is T11, ELF3 (Homo sapiens, UniProt P78545 1-371).
T11 sequence: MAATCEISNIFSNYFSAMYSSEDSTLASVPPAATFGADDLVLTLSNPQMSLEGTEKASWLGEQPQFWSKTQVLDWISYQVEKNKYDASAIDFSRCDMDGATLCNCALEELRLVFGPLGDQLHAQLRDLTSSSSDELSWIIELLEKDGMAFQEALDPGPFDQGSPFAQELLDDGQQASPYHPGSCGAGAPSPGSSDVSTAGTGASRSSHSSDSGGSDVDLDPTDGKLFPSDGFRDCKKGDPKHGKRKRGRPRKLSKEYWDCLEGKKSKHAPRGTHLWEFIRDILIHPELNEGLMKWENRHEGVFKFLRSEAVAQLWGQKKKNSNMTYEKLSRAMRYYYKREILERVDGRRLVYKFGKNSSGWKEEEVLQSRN
A digest of the protocol: as §1

The target in a further assay is ETV1 (Homo sapiens, UniProt P50549 1-477). The gist of the method:
as §1

Sequence of ETV5 (P41161 whole entry): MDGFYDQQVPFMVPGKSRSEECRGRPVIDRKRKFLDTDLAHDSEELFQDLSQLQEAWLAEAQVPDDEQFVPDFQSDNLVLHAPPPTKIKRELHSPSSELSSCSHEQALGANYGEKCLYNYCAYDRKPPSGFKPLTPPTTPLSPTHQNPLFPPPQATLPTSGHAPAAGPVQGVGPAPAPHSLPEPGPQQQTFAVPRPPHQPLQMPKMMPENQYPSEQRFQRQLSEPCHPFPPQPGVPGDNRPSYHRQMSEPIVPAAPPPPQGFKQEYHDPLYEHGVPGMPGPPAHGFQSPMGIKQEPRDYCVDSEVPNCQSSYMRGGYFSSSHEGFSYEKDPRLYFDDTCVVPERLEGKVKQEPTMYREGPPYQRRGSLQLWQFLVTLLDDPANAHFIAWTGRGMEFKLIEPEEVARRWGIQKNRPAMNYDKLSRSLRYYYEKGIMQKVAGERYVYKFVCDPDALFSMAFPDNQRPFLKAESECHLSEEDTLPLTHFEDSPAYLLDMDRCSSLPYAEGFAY
Sequence of ELF1 (P32519 whole entry): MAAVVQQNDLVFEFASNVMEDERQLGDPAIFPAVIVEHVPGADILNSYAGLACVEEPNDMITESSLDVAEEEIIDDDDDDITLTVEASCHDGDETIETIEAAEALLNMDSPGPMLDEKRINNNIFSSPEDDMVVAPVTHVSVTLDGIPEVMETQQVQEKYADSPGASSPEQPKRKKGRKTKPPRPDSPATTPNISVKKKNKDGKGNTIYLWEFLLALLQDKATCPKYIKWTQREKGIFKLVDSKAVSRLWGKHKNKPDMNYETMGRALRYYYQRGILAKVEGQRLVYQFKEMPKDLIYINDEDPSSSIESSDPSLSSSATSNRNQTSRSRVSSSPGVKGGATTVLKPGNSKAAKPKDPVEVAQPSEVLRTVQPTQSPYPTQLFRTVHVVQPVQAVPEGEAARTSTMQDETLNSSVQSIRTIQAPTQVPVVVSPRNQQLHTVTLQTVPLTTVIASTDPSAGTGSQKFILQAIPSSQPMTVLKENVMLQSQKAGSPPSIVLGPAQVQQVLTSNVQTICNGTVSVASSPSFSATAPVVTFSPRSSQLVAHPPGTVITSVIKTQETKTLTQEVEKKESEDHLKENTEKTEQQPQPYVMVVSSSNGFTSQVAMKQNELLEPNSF
Sequence of ELF4 (Q99607 whole entry): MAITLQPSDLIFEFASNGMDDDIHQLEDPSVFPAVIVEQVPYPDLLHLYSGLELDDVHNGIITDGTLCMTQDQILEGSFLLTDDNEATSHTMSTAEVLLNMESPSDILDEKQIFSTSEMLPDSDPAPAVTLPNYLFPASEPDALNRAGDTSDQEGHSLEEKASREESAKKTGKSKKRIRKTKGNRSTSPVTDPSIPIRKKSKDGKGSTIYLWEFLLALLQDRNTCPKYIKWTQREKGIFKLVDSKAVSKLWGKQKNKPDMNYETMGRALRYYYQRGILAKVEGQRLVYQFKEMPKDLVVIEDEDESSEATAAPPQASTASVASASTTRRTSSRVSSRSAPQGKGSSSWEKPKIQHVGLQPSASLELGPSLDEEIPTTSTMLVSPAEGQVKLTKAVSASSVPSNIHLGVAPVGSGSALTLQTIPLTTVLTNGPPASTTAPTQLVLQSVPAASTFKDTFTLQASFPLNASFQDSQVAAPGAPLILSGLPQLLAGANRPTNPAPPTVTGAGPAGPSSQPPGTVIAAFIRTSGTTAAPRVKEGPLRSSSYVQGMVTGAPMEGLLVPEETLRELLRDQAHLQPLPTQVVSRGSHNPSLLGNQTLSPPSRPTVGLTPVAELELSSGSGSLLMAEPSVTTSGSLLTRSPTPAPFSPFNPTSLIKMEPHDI
Sequence of ETV1 (P50549 whole entry): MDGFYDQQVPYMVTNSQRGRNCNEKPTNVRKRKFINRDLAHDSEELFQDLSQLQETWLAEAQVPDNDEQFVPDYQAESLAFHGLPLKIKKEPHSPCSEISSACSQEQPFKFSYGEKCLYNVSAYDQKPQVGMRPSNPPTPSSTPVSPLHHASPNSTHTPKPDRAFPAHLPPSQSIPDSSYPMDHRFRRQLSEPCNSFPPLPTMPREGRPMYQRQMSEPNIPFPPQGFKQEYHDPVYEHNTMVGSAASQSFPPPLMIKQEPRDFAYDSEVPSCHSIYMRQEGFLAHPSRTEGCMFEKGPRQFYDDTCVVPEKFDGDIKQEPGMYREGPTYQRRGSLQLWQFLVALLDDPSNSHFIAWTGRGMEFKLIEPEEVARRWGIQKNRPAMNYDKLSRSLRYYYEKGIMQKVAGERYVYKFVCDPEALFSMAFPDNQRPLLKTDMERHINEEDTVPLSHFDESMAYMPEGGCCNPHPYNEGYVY
Sequence of SPIB (Q01892 whole entry): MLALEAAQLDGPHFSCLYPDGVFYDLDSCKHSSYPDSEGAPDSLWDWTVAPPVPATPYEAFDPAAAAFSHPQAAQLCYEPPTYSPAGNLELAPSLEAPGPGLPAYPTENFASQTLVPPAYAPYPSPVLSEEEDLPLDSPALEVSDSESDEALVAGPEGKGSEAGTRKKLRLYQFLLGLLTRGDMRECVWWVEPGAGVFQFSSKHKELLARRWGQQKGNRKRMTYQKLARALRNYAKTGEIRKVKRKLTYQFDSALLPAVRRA

Take CACATC: the binding signal was 1.39 fold enrichment (6-mer frequency, TF over GST control) with FLI1; 1.45 fold enrichment (6-mer frequency, TF over GST control) in the assay with ELK1; 1.33 fold enrichment (6-mer frequency, TF over GST control) in the assay with GABPA; 1.64 fold enrichment (6-mer frequency, TF over GST control) in the assay with ERG; 1.4 fold enrichment (6-mer frequency, TF over GST control) in the assay with ELF1; 1.5 fold enrichment (6-mer frequency, TF over GST control) in the assay with EHF. The binding signal in the assay with SPI1 was 1.37 fold enrichment (6-mer frequency, TF over GST control); with SPIB, 1.46 fold enrichment (6-mer frequency, TF over GST control); with ELK3, 1.61 fold enrichment (6-mer frequency, TF over GST control); in the assay with FEV, 1.71 fold enrichment (6-mer frequency, TF over GST control); with ETV5, 1.5 fold enrichment (6-mer frequency, TF over GST control); with SPIC, 1.31 fold enrichment (6-mer frequency, TF over GST control). For the same sequence, the binding signal with ELF4 was 1.36 fold enrichment (6-mer frequency, TF over GST control); in the assay with ELK4, 1.45 fold enrichment (6-mer frequency, TF over GST control); with ETV2, 1.44 fold enrichment (6-mer frequency, TF over GST control); with ELF3, 1.34 fold enrichment (6-mer frequency, TF over GST control); in the assay with ETV1, 1.38 fold enrichment (6-mer frequency, TF over GST control).
On to GCTACA, for which the binding signal was 1.16 fold enrichment (6-mer frequency, TF over GST control) with FLI1; 1.07 fold enrichment (6-mer frequency, TF over GST control) with ELK1; 1.22 fold enrichment (6-mer frequency, TF over GST control) with GABPA; 1.13 fold enrichment (6-mer frequency, TF over GST control) in the assay with ERG; 1.17 fold enrichment (6-mer frequency, TF over GST control) with ELF1; 1.21 fold enrichment (6-mer frequency, TF over GST control) with EHF. Besides, the binding signal in the assay with SPI1 was 1.2 fold enrichment (6-mer frequency, TF over GST control); with SPIB it was 1.24 fold enrichment (6-mer frequency, TF over GST control); with ELK3, 1.19 fold enrichment (6-mer frequency, TF over GST control); in the assay with FEV it was 1.22 fold enrichment (6-mer frequency, TF over GST control); in the assay with ETV5, 1.18 fold enrichment (6-mer frequency, TF over GST control); with SPIC it was 1.33 fold enrichment (6-mer frequency, TF over GST control). Further, the binding signal with ELF4 was 1.18 fold enrichment (6-mer frequency, TF over GST control); with ELK4, 1.24 fold enrichment (6-mer frequency, TF over GST control); with ETV2, 1.17 fold enrichment (6-mer frequency, TF over GST control); in the assay with ELF3 it was 1.27 fold enrichment (6-mer frequency, TF over GST control); with ETV1 it was 1.13 fold enrichment (6-mer frequency, TF over GST control).
